Values without a mark were called inactive. Inconclusive results are not listed. Activity calls are given as the source filed them. Unless noted, the call rests on the fitted dose curve; in most records, active means well fitted curve in the direction sought with a large enough effect; inconclusive means small, poorly fitted or top-dose-only effect, or another doubt; inactive means no such curve, though single readings can be large; an effect the other way counts as inactive or inconclusive.
Legend:
[1] = molecular target: Lysosomal acid glucosylceramidase (Homo sapiens) (UniProt P04062); experiment: Glucocerebrosidase-p2 (AID 348; in the data active means potency below about 10 µM; further: potency means the concentration at half of the fitted maximal effect); conditions: purified GBA, blue fluorogenic substrate, 40 min
Outline: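 Normal human glucocerebrosidase (0.2 nM) with blue fluorogenic substrate (80 uM final) in citrate/phosphate pH 5.9 with 10mM sodium taurocholate, 0.01% tween-20; 40 min RT, NaOH/glycine stop; fluorescence Ex 365/Em 440; AC50 from a titration from 0.6 nM upwards.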

[2] = AP1 Signaling Pathway (AID 357; active means well fitted curve in either direction with a large enough effect, not every such curve was filed as active;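 further: ME-180 reporter cells stimulated with EGF at its EC50 level; on the % scale 0 is the no-effect control and ±100 the full control effect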); conditions: ME-180 AP-1-bla reporter, EGF-induced, beta-lactamase ratio, 5 h; at 7.69 µM (top of the series) unless noted
Outline: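 A ratiometric CCF4 readout (405 nm excitation; 460 and 530 nm emission) quantified AP-1-driven beta-lactamase in ME-180 cells after 5 h with compound and EC50 EGF; AC50 values were derived for activators and inhibitors.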

[3] = molecular target: Cytochrome P450 1A2 (Homo sapiens) (UniProt P05177); experiment: p450-cyp1a2 (AID 410; calls by dose curve; further: potency means the concentration at half of the fitted maximal effect); conditions: recombinant CYP1A2, luciferin-ME demethylation, luminescence; series mostly up to 57 µM
Outline: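 Luminescent demethylation readout: Luciferin-ME (100uM, equal to Km) turned over by 20nM CYP1A2 for 60 min at room temperature after NADPH regeneration addition, following 10 min compound preincubation. Normalization used 57 uM furafylline as full inhibition.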

[4] = NFAT Signaling Pathway (AID 444; active means well fitted curve in either direction with a large enough effect, not every such curve was filed as active;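 further: carbachol stimulus at about its EC50 of 1 µM final; on the % scale 0 is the no-effect control and ±100 the full control effect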); conditions: Jurkat NFAT-bla M1, carbachol, beta-lactamase ratio, 5 h; at 7.69 µM (top of the series) unless noted
Outline: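 Jurkat cells carrying an NFAT-driven β-lactamase reporter and co-transfected muscarinic M1 receptor were treated with compound plus carbachol (1 uM final, an EC50 level) for 5 h at 37 °C. CCF4 loading followed for 1 h at RT; 460/530 nm ratio gave %activity.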

[5] = Stat Signaling Pathway (AID 446; active means well fitted curve in either direction with a large enough effect, not every such curve was filed as active;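 further: ME-180 cervical cancer cells given 40 pM IL-6 alongside compound; SIE-controlled beta-lactamase reporter measured as 460/530 nm FRET emission ratio; on the % scale 0 is the no-effect control and ±100 the full control effect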); conditions: ME-180 (cervical carcinoma) SIE beta-lactamase reporter, IL-6 stimulated, 5 h; at 7.69 µM (top of the series) unless noted
Outline: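 Normalization used AC90 stimulation (300 pM IL-6) and AC90 inhibition (125 nM pan-JAK inhibitor at 40 pM IL-6). The underlying signal is SIE-driven beta-lactamase in ME-180 cells after 5 h IL-6 exposure with compound.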

[6] = molecular target: Glucocorticoid receptor (Homo sapiens) (UniProt P04150); experiment: GR-GFP Redistribution (AID 450;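 active means compounds whose dose series gives a full or clear partial fitted curve of increased nuclear translocation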; further: potency means the concentration at half of the fitted maximal effect); conditions: U2OS GR-GFP nuclear translocation, laser cytometry, 2 h
[7] = molecular target: Glucocorticoid receptor (Homo sapiens) (UniProt P04150); experiment: GR-EFC Redistribution (AID 451; calls by dose curve; further: potency means the concentration at half of the fitted maximal effect); conditions: CHO-K1 GR-EFC translocation, beta-gal luminescence, 2 h
Outline: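 CHO-K1 cells stably expressing nuclear-localized β-gal enzyme acceptor and GR fused C-terminally to the enzyme donor fragment; ligand-driven nuclear translocation restores β-gal by complementation. Compounds titrated up to 46 uM final, 2 h at 37 °C; luminescence read.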

[8] = molecular target: Mitogen-activated protein kinase 10 (Mus musculus) (UniProt Q61831); experiment: JNK3 AlphaScreen Assay (AID 530; active means well fitted curve in either direction with a large enough effect, not every such curve was filed as active;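 further: kinase came from lysate of stimulated human HepG2 cells; signal reports phosphorylation of biotinylated GST-cJun 1-79 at Ser73 with 10 µM ATP; on the % scale 0 is the no-effect control and ±100 the full control effect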); conditions: JNK3 lysate, c-Jun phosphorylation; series mostly up to 57.1 µM
Outline: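 Phosphorylation of biotinylated GST-cJun(1-79) at Ser73 is measured by AlphaScreen proximity luminescence. Enzyme is JNK3 in HepG2 lysates activated with interleukin-1beta and tumor necrosis factor alpha; ATP is 10 uM final.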

[9] = molecular target: 3',5'-cyclic-AMP phosphodiesterase 4B (Homo sapiens) (UniProt Q07343); experiment: qHTS Assay for Inhibitors of PDE-IV (AID 607; active means well fitted activation curve with a large enough effect in the main read-out, with a control signal flat, not every such curve was filed as active; further: % of control where 0% means no effect); conditions: HEK293 ACTOne CNG channel cells, membrane potential fluorescence; series mostly up to 22.9 µM
Outline: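 HEK293 ACTOne cells with CNG channel (1000/well), endogenous PDE4; membrane potential dye, compounds up to 22.9 uM final. Fluorescence Ex 535/Em 590; RO 20-1724 (100 uM final) as reference.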

[10] = molecular target: Cytochrome P450 3A4 (Homo sapiens) (UniProt P08684); experiment: qHTS Assay for Activators of Cytochrome P450 3A4 (AID 885); conditions: recombinant CYP3A4, Luciferin-PPXE luminescence, 60 min; series mostly up to 57.1 µM; further: nearly all actives have a fitted effect of over 65% in size
Outline: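 Human CYP3A4 dealkylates Luciferin-PPXE to luciferin, which luciferase detection converts to light. Substrate was at its KM (25uM), buffer 200mM KPO4, reaction 60 min at RT.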

[11] = molecular target: Dual specificity protein kinase CLK4 (Homo sapiens) (UniProt Q9HAZ1); experiment: qHTS Assay for Inhibitors of CDC-like Kinase 4 (Kinase-Glo Assay) (AID 1770); conditions: recombinant Clk4, Kinase-Glo ATP depletion luminescence; series mostly up to 66.7 µM; further: nearly all actives have a fitted effect of over 65% in size; further: potency means the concentration at half of the fitted maximal effect
Outline: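 Substrate mix (RS peptide 100 uM, ATP 1 uM) dispensed, compound pinned in, then Clk4 added to 25 nM final. Incubated 4.5 h at RT; Kinase-Glo reagent added, luminescence read after 5 min.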

[12] = molecular target: Dual specificity protein kinase CLK4 (Homo sapiens) (UniProt Q9HAZ1); experiment: qHTS Assay for Inhibitors of CDC-like Kinase 4 (ADP-Glo Assay) (AID 1771); conditions: recombinant CLK4, ADP-Glo luminescence; series mostly up to 80 µM; further: nearly all actives have a fitted effect of over 70% in size; further: potency means the concentration at half of the fitted maximal effect
Outline: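 ADP production was read by ADP-Glo luminescence after residual ATP depletion, following 1 h room-temperature reaction of 25 nM Clk4, 1 uM ATP and 100 uM RS peptide with MgCl2, EGTA, DTT and Triton X-100.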

[13] = molecular target: Dual specificity protein kinase CLK4 (Homo sapiens) (UniProt Q9HAZ1); experiment: qHTS Assay for Inhibitors of CDC-like Kinase 4 (ADP-FP Assay) (AID 1795); conditions: Transcreener ADP fluorescence polarization; series mostly up to 50 µM; further: nearly all actives have a fitted effect of over 60% in size; further: potency means the concentration at half of the fitted maximal effect
Outline: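 Clk4 6.25 nM; RS peptide 100 uM; ATP 1 uM; 25 mM Tris pH 7.5, 10 mM MgCl2; 1 h reaction. ADP detected via antibody/orange tracer FP displacement; TG003 positive control.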

[14] = molecular target: Ubiquitin carboxyl-terminal hydrolase 1 (Homo sapiens) (UniProt O94782); experiment: Inhibitors of USP1/UAF1: Pilot qHTS (AID 504865); conditions: purified USP1/UAF1, Ub-rhodamine cleavage fluorescence; series mostly up to 54.9 µM;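 further: rhodamine fluorescence freed from ubiquitin-rhodamine substrate followed over time; top concentration of the series differs between compounds; on the % scale 0 is the no-effect control and ±100 the full control effect; nearly all actives have a fitted effect of over 35% in size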
Outline: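 In 50mM HEPES pH 7.8 containing 0.5mM EDTA, 1mM TCEP, 0.1 mg/ml BSA and 0.01% Tween-20, 1nM USP1/UAF1 is exposed to compound for 15 min, then Ub-Rho (150nM final) is added and fluorescence is read over time.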

[15] = Primary qHTS for small molecule stabilizers of the endoplasmic reticulum resident proteome: Secreted ER Calcium Modulated Protein (SERCaMP) assay (AID 1508630); conditions: SH-SY5Y GLuc-SERCaMP (Gaussia luciferase released on ER calcium loss) secretion, thapsigargin, luminescence; series mostly up to 38.4 µM; further: on the % scale 0 is the no-effect control and ±100 the full control effect
Outline: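 The SH-SY5Y reporter protocol was run at 3 concentrations up to 38.3 uM (primary) or 11 concentrations (follow-up): 16 h compound, 100 nM thapsigargin for 4 h, then extracellular luciferase luminescence.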

[16] = molecular target: Cytochrome P450 3A4 (Homo sapiens) (UniProt P08684); experiment: qHTS Assay for Inhibitors and Substrates of Cytochrome P450 3A4 (AID 884); conditions: recombinant CYP3A4, Luciferin-PPXE luminescence; series mostly up to 57.1 µM; further: potency means the concentration at half of the fitted maximal effect; nearly all actives have a fitted effect of over 50% in size
Outline: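 Luminescent readout of luciferin produced by CYP3A4 (20 nM) dealkylation of Luciferin-PPXE, 25 uM (its KM). NADPH-driven reaction ran 60 min at RT after 10 min compound preincubation; data scaled to 57 uM ketoconazole as 100% inhibition.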

Chain of Glucocorticoid receptor (Homo sapiens) (P04150 whole entry, looked up, the tested form may be a part): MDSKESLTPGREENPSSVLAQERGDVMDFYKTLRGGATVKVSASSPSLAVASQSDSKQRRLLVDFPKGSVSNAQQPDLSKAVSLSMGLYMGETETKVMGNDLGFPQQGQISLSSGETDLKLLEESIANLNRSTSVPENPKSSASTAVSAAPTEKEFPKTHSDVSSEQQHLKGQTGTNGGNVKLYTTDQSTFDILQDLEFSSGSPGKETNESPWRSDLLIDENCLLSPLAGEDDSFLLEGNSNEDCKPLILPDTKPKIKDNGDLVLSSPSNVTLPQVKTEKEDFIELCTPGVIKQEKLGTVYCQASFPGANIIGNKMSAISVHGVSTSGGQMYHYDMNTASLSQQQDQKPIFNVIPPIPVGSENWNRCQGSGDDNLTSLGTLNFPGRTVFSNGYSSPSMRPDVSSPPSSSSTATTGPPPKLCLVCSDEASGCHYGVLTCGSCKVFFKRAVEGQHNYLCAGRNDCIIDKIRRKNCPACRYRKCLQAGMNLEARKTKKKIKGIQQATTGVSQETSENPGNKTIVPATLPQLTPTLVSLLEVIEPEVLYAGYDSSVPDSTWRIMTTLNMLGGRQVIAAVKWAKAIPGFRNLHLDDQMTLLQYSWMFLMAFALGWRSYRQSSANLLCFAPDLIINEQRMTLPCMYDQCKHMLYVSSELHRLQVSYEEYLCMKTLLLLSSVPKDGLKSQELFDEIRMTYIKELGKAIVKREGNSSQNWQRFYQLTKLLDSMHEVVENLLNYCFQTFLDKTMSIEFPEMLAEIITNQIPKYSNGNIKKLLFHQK
Chain of Cytochrome P450 1A2 (Homo sapiens) (P05177 whole entry, looked up): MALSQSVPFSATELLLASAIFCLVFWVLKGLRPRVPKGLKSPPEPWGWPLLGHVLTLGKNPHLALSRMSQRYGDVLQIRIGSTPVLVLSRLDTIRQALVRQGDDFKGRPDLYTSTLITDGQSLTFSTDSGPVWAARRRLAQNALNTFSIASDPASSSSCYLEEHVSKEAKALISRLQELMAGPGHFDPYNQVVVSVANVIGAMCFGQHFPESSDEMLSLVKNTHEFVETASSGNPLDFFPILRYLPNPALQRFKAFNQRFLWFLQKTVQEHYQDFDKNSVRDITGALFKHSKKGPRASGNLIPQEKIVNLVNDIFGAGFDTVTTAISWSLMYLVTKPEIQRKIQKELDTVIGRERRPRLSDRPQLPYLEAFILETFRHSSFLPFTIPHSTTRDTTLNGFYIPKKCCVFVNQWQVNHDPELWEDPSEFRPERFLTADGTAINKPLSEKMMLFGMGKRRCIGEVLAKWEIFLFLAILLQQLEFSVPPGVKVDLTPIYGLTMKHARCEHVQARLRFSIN
Chain of 3',5'-cyclic-AMP phosphodiesterase 4B (Homo sapiens) (Q07343 whole entry, looked up): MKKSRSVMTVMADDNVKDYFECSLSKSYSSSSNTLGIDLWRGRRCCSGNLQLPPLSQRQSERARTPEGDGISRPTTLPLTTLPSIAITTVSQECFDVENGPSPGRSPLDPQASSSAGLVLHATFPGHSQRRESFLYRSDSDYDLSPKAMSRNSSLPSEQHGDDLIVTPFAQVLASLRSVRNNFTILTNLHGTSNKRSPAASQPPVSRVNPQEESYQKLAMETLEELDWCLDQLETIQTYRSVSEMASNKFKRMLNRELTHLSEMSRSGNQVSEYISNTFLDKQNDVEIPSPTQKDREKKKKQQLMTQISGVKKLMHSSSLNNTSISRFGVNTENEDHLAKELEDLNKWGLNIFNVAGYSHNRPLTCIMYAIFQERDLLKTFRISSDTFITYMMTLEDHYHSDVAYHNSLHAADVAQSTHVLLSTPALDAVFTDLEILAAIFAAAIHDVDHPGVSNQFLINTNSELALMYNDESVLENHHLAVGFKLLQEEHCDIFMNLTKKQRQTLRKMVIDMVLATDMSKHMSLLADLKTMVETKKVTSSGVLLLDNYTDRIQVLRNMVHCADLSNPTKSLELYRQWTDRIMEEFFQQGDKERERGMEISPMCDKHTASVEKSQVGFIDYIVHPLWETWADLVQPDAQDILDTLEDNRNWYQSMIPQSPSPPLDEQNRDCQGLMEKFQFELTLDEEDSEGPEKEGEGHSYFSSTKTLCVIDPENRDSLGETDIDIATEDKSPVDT
Chain of Ubiquitin carboxyl-terminal hydrolase 1 (Homo sapiens) (O94782 whole entry, looked up): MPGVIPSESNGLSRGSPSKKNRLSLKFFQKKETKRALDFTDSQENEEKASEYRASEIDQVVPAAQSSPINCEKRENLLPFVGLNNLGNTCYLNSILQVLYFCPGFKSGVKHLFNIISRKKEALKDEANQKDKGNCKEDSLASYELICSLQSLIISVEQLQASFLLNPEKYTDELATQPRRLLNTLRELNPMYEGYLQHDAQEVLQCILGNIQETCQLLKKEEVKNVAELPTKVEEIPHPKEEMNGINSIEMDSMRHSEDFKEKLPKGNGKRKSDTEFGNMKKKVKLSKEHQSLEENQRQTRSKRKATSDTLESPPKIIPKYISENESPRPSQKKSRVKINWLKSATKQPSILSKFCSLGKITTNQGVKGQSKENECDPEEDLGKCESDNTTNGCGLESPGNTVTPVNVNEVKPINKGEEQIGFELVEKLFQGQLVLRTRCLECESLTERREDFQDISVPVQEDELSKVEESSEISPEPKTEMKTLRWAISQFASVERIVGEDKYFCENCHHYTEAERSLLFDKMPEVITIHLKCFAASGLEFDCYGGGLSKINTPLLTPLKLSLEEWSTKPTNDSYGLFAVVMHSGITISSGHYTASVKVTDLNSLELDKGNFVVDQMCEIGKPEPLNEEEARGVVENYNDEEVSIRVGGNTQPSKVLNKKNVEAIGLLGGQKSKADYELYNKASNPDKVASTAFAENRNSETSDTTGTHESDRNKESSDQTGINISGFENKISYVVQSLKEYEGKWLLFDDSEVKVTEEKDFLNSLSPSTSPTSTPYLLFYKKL
Chain of Dual specificity protein kinase CLK4 (Homo sapiens) (Q9HAZ1 whole entry, looked up): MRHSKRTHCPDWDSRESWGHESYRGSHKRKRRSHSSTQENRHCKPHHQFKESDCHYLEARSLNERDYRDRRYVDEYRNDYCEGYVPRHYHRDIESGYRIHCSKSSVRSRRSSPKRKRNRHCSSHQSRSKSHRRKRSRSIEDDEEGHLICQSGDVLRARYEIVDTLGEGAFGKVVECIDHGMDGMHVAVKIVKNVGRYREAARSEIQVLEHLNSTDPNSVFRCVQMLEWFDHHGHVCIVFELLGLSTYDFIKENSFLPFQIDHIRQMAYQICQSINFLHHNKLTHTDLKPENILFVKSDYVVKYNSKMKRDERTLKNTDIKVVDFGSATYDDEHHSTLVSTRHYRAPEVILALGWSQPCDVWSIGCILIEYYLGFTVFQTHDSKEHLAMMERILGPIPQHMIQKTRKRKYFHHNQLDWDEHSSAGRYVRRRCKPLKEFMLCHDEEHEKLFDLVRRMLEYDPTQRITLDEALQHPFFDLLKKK
Chain of Lysosomal acid glucosylceramidase (Homo sapiens) (P04062 whole entry, looked up): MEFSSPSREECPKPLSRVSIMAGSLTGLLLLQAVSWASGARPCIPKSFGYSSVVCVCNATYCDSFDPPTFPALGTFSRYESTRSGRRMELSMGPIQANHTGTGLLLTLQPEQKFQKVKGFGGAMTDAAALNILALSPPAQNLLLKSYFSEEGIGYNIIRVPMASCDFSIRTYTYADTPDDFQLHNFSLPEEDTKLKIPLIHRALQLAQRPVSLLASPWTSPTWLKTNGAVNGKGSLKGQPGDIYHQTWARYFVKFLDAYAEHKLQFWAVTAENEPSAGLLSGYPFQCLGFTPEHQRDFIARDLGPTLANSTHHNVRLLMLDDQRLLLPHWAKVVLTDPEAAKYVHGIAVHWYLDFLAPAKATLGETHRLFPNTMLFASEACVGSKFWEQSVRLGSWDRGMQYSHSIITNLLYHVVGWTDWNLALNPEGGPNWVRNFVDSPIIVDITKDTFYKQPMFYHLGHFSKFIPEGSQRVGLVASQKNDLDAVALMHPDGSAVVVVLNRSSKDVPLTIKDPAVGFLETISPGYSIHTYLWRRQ
Chain of Cytochrome P450 3A4 (Homo sapiens) (P08684 whole entry, looked up): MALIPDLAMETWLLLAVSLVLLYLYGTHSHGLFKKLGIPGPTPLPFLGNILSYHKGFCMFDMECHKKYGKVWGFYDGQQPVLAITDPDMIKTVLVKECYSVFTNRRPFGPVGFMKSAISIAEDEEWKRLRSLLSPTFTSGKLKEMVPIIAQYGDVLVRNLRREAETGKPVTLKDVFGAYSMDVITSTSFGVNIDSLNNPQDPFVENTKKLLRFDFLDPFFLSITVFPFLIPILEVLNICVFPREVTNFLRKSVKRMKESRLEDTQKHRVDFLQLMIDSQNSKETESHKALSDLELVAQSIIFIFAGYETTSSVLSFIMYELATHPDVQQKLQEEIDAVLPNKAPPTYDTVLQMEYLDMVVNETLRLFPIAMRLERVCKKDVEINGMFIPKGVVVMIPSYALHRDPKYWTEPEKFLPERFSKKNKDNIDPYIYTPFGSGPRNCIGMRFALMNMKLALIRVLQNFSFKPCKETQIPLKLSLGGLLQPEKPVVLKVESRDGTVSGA

Structure (SMILES) | Potency [1] | activity change, negative = inhibition [2] [%] | Potency [3] | activity change, negative = inhibition [4] [%] | activity, negative = inhibition [5] [%] | Potency [6] [µM] | Potency [7] [µM] | Potency [8] | Potency [9] | Potency [10] | Potency [11] | Potency [12] | Potency [13] | Potency [14] | outcome [15] | Potency [16]
CNc1nc(-c2ccccc2C)nc2ccccc12 | 8.72 µM (active) | 8.12 | 0.501 µM (active) | 3.1 | 9 | > 46 | > 46 | inactive | inactive | inactive | 12.6 µM (active) | 12.6 µM (active) | 14.1 µM (active) | inactive | inactive | 
O=c1c(-c2cc(F)cc(F)c2)nc2cncnc2n1C1CC1 | > 11.4 µM | -12 | 1.26 µM (active) | 2.52 | -11.9 | > 9.22 | > 46 | inactive | inactive | inactive | inactive | inactive | inactive | inactive | inactive | 
COc1ccc(CNc2ncncc2-c2ccccc2C(F)(F)F)c(OC)c1 | > 11.4 µM | -23.4 | 15.8 µM (active) | -7.18 | 2.4 | > 46 | > 46 | inactive | inactive | inactive | inactive | inactive | inactive | inactive | inactive | 0.316 µM (active)
c1cc(NC2CC2)nc(-c2ccoc2)n1 | > 11.4 µM | -10.4 | 0.251 µM (active) | -10.6 | 14.4 | > 46 | > 46 | inactive | inactive | inactive | inactive | inactive | inactive | inactive | inactive | 5.01 µM (active)
Cc1nc2cnc(Oc3cccc(Cl)c3)nc2n(C2CC2)c1=O | > 11.4 µM | -22.3 | 6.31 µM (active) | -5.3 | -13.7 | > 9.22 | > 46 | inactive | inactive |  | inactive | inactive | inactive | inactive | inactive | 
Cn1cc(-c2nc3cnc(Oc4ccccc4)nc3n(Cc3cccs3)c2=O)c2ccccc21 | > 11.4 µM | 7.68 | 3.16 µM (active) | 23.5 | 11 | > 9.22 | > 46 | inactive | inactive |  | inactive | inactive | inactive | inactive | inactive | 
CN(C)C(=O)c1ccc(-c2nccc(N(C)Cc3ccco3)n2)cc1 | > 11.4 µM | -6.22 | 12.6 µM (active) | -2.09 | 4.76 | > 46 | > 46 | inactive | inactive |  | inactive | inactive | inactive | inactive | inactive | 
COc1ccccc1CNc1ncncc1-c1ccc(C(=O)N(C)C)cc1 | > 11.4 µM | -10.9 | 12.6 µM (active) | 1.11 | 9.05 | > 46 | > 46 | inactive | inactive | inactive | 12.6 µM (active) | 14.1 µM (active) | 12.6 µM (active) | inactive | inactive | 2.51 µM (active)
N#Cc1cccc(-c2cncnc2NCc2ccccc2)c1 | > 11.4 µM | 1.22 | 5.01 µM (active) | 2.64 | -1.62 | > 46 | > 46 | inactive | inactive | inactive | inactive | inactive | inactive | inactive | inactive | 1.26 µM (active)
COCCNc1ccnc(-c2ccccc2C)n1 | > 11.4 µM | -9.97 | 12.6 µM (active) | 3.48 | 15.6 | > 46 | > 46 | inactive | inactive |  | inactive | inactive | inactive | inactive | inactive | 
Clc1ccccc1-c1cc(NCCN2CCOCC2)ncn1 | > 11.4 µM | 1.17 | 31.6 µM (active) | -9.62 | 2.93 | > 46 | > 46 | inactive | inactive |  | inactive | inactive | inactive | inactive | inactive | 
COc1ccccc1-c1cc(-n2ccnc2)ncn1 | > 11.4 µM | 8.26 | 0.316 µM (active) | 7.77 | 10.2 | > 46 | > 46 | inactive | inactive | inactive | 6.31 µM (active) | 6.31 µM (active) | 8.91 µM (active) | inactive | inactive | 0.316 µM (active)
